Data from ChEMBL document CHEMBL3988442, “University of Dundee, Small-Polar-MMV Screening Library” (2021).
In all, about 48,000 compounds went through this assay and about 13,000 (27%) showed an effect of 50% or more. This is one part of the list.

system: Wolbachia pipientis; assay: Anti-Wolbachia Cell-Based Screen; type: functional; design: scale not given: in the data most compounds retested in dose-response had high values; conditions: 5 µM

| SMILES | Percent Effect [%] |
| --- | --- |
| CC(C)CN1CCC2(CCN(CC3CC3)CC2)C1=O.O=C(O)C(F)(F)F | 3.548 |
| O=C(c1ccc(-n2cccn2)nc1)N1CCCN(c2cccnn2)CC1 | 2.596 |
| O=C(O)C(F)(F)F.O=C([C@@H]1COC[C@H]2CN(C3CCOCC3)C[C@H]21)N1CCCCO1 | -37.74 |
| CCC1=N[C@@]2(CC[C@@H]3CN(Cc4ccc(C)cc4)C[C@@H]32)C(=O)N1C.O=C(O)C(F)(F)F | 81.5 |
| CS(=O)(=O)N1CC2(CCN(C3CCCCC3)C2)Cc2ccccc21 (stereo not given) | 120 |
| CC(C)c1nnc2n1CCN(C(=O)c1ccc3c(c1)COC3)C2 | 4.471 |
| CCN(CC)c1ccc(NS(=O)(=O)c2cnn(C(C)C)c2)cn1 | -6.938 |
| c1ncc2c(n1)CN(Cc1cn3ccsc3n1)CC2 | -19.58 |
| CN1C(=O)CCCC12CCCN(Cc1nccs1)C2.O=C(O)C(F)(F)F (stereo not given) | -2.009 |
| CC(=O)c1ccc(S(=O)(=O)N2CCC(c3n[nH]c(C)n3)CC2)cc1 | 9.052 |
| Cc1ccc(C(=O)N(C)CC(=O)N2CCCC2)c(C)c1 | -3.926 |
| CCOc1cc(C(=O)N2CCCC(c3noc(C)n3)C2)ccn1 (stereo not given) | -8.742 |
| Cc1ccccc1C(=O)NCc1ccc(N2CCNC(=O)C2)cc1 | 3.423 |
| CN(C)c1cccc(C(=O)Nc2cnn(Cc3ccncc3)c2)c1 | 11.2 |
| O=C(c1ccc2c(c1)[nH]c(=O)n2C1CCCC1)N1CCC1 | -5.446 |
| COCCN1CC2(CCCN(Cc3cc(=O)c(OC)co3)C2)CCC1=O (stereo not given) | 3.181 |
| CN1CCCc2cc(CNC(=O)c3ccncc3)ccc21 | 7.884 |
| Cn1c(C(N)=O)ccc1-c1ccccc1 | 3.483 |
| CC(C)(C)c1ncc(C(=O)NCCn2ccnc2)s1 | -7.496 |
| CN(Cc1ccc(C2CC(=O)Nc3n[nH]cc32)o1)S(C)(=O)=O (stereo not given) | 5.804 |
| CCC(c1nc(CC(C)C)nn1-c1ccccn1)n1cccn1 (stereo not given) | -7.483 |
| O=C(NC[C@@H]1CCCO1)c1ccc(S(=O)(=O)N[C@@H]2CCNC2)cc1 | -1.141 |
| COc1ccc(-c2cn(CCSc3ncn[nH]3)nn2)cn1 | 4.594 |
| Cc1cnn(CCNCC(=O)NCCOc2ccccc2)c1 | -6.94 |

| SMILES | Percent Effect [%] |
| --- | --- |
| COc1ccccc1OC1CN(C(=O)c2c(C)nc3ccc(C)cn23)C1 | -16.35 |
| Cn1cnnc1CNC(=O)C1CCCN(Cc2cccc(F)c2)C1 (stereo not given) | -3.668 |
| COC[C@H]1CCC[C@]12CN(CCc1ccccc1)CCO2.O=C(O)C(F)(F)F | 30.11 |
| CN(C)C(=O)CO[C@@H]1CC[C@H]2[C@H]1OCCN2C(=O)C1CCOCC1 | 4.998 |
| CC(C)(C)C(C#N)NC(=O)c1ccc(Oc2cccnc2)cc1 (stereo not given) | 2.212 |
| CC1(C(=O)NCc2cccc(C(F)(F)F)c2)CCOCC1 | 102.7 |
| O=C1CC(NS(=O)(=O)c2ccccc2)CN1Cc1ccccc1 (stereo not given) | 4.424 |
| CC(O)CN1CCC(CNCc2cccc(Br)c2)CC1 (stereo not given) | 7.461 |
| CC[C@@H]1N(CC2CCOCC2)CCC[C@]12CCC(=O)N2.O=C(O)C(F)(F)F | -7.738 |
| CCNC(=O)N[C@H]1C[C@@H](Cc2cc(CN3CCCCC3)on2)C1(C)C | 1.239 |
| O=C(NCc1nnc2n1CCCC2)c1ccc(C2CCCO2)s1 (stereo not given) | 101.2 |
| O=C1C[C@H]2CC[C@@H](CN1)N2C(=O)Cc1ccsc1 | 116.9 |
| O=C(Cc1cccc(O)c1)N1CCCC(O)(CN2CCOCC2)CC1 (stereo not given) | 193.2 |
| O=C(NC[C@H]1OC[C@@H](NC2COC2)[C@@H]1O)C1CCCC1 | -18.2 |
| Cc1cc(C)n(CC(=O)N(C)Cc2csc(-c3cccs3)n2)c(=O)n1 | -2.174 |
| CC1(C)Cc2cc(-c3cncn3CCNC3CCS(=O)(=O)C3)ccc2O1.Cl (stereo not given) | 102.8 |
| NC1(c2nc(-c3cccs3)cc(=O)[nH]2)CCCC1 | 0.7263 |
| Cc1cc(C)n(Cc2cc(C(=O)N3CCCC3c3nccs3)n[nH]2)n1 (stereo not given) | 147.1 |
| NC(=O)C1(c2cnccn2)CCCN1Cc1ccc(Cl)c(F)c1 (stereo not given) | 137 |
| COc1cc(CNc2cc(-c3ccoc3C)nn2CCO)ccc1F | 9.115 |
| COc1cc(-c2cnnc(NCCSC)n2)cc(OC)c1OC | -5.891 |
| CC(C)CN(CC(C)C)Cn1ncc2cn(-c3ccccc3)nc2c1=O | 8.982 |
| Cc1cnn(CC(C)NCc2ccc(-n3cccn3)cc2)c1 (stereo not given) | 9.413 |
| CCc1ccc(C(=O)N2CCN(CC(C)O)CC2)o1 (stereo not given) | -6.937 |

| SMILES | Percent Effect [%] |
| --- | --- |
| Cc1cc(NCCc2nnc(N)s2)nc(-c2ccccc2)n1 | 97.75 |
| COc1ccc(S(=O)(=O)NC(=O)c2c(C)noc2C(C)C)cc1C | -2.008 |
| CCCS(=O)(=O)CCN1CCN(c2cc(F)ccc2F)CC1 | -4.475 |
| CCNC(=O)[C@@H]1C[C@@H](NC(=O)c2ccc(C#N)cc2)CN1CCCSC | 95.48 |
| Cn1cc(C(=O)N2CCCC(n3cncn3)C2)ccc1=O (stereo not given) | -4.437 |
| CC(C)N(C)S(=O)(=O)NCc1cccnc1N(C)C | 34.56 |
| CC(=O)NCCc1ccc(S(=O)(=O)N(CC(C)C)C(C)C)s1 | -14.51 |
| N#Cc1cc(F)c(NCCc2cccnc2)c(F)c1 | 0.2383 |
| Cc1nc(C)n(C2CCCN(C(=O)Cc3n[nH]c4ccccc34)C2)n1 (stereo not given) | -3.08 |
| Fc1cccc(N2CCCC3(CN(Cc4cccnc4)CCO3)C2)c1.O=C(O)C(F)(F)F.O=C(O)C(F)(F)F.O=C(O)C(F)(F)F (stereo not given) | 2.254 |
| CCN(CC)S(=O)(=O)c1ccc(CCC(=O)NCc2cc(C)on2)cc1 | 7.778 |
| CCCc1cc(C(=O)N2CC(c3ccncc3)C2)ccn1 | -34.73 |
| COc1cccc(-c2n[nH]cc2C(=O)NC(C)c2n[nH]c(C)n2)c1 (stereo not given) | 6.595 |
| COc1ncccc1CN1CCn2c(C(=O)N3CCCC3)cnc2C1.O=C(O)C(F)(F)F.O=C(O)C(F)(F)F | -2.628 |
| CC(C)c1ccc(-n2ncc(C(=O)NCC3COC(C)(C)O3)c2N)cc1 (stereo not given) | 161.1 |
| O=C(c1c[nH]c(=O)[nH]1)N1CCc2ccccc21 | 14.35 |
| CCOCc1nc(-c2ccc(F)cc2Cl)n(C)n1 | 104.7 |
| CN1CCS(=O)(=O)[C@@H]2CCN(C(=O)CC(C)(C)C)CC[C@@H]21.O=C(O)C(F)(F)F | 96.97 |
| COC(=O)NCC(=O)N(C)CC1Cc2ccccc2CN1C (stereo not given) | -16.07 |
| CS(=O)(=O)N1CCO[C@@H]2CCN(C(=O)c3cccs3)CC[C@H]21 | -2.724 |
| CN1CC(Oc2ccccc2)=NC(SCC(=O)Nc2ccccc2Cl)=N1 | 15.6 |
| Cc1ncc(C(=O)NCCNc2ncccn2)s1 | 110.1 |
| CCn1ncc2c1NC(=O)CC2c1cnc(NCc2ccccc2)nc1 (stereo not given) | 4.243 |
| Cc1csc([C@@H]2C[C@@H]3CCN(Cc4cnn(C)c4)C[C@H]3O2)n1 | -7.419 |

| SMILES | Percent Effect [%] |
| --- | --- |
| CC(C)N(C)C(=O)C1CCC(=O)N(CCc2cccc(F)c2)C1 (stereo not given) | -15.9 |
| Cc1cccnc1CN(C)C(C(=O)O)c1ccc(C(C)(C)C#N)cc1 (stereo not given) | -18.01 |
| CN(Cc1cccc(OC(F)(F)F)c1)C(=O)Cc1ccon1 | -6.414 |
| COc1ccc(-c2nnc(CNCCn3cc(C)cn3)o2)cc1 | 93.96 |
| Cc1noc(C)c1CN1CCC2(CC1)C(c1ccccc1)CC(=O)N2C.O=C(O)C(F)(F)F (stereo not given) | 90.48 |
| Cc1cc(C2CCCN(C(=O)CCc3cscn3)C2)n[nH]1 (stereo not given) | 93.55 |
| c1coc(-c2nc3c(c(NCc4n[nH]c5c4CCC5)n2)CCNCC3)c1 | -11.22 |
| Cc1csc(CCNC(=O)c2ccc(N(C)C)c(F)c2)n1 | -10.73 |
| O=C(c1cnc(C2CC2)nc1)N1CCC(N2CCC(O)CC2)CC1 | -12.63 |
| Clc1ccc(N2CCN(CCCN3CCCCC3)CC2)nc1 | -9.016 |
| CCCSc1ncc(-c2nccn2CCC(N)=O)cn1 | -44.89 |
| Cc1ncc(C(=O)NCCNc2ncnc3sccc23)s1 | -47.31 |
| CC(C)(C)CC(=O)N1CC[C@@H](CC(=O)O)[C@@H](CCN2CCCCC2)C1 | -5.604 |
| Cc1cnn(CCNCc2csc(-c3ccc(F)cc3)n2)c1 | 0.7899 |
| COc1ccc(S(=O)(=O)N2CCn3cnc(COCC4CC4)c3C2)cc1 | -5.165 |
| CC(C)(C)CC(=O)NC[C@H]1OC[C@@H](NC2CCC(F)(F)CC2)[C@@H]1O | -11.06 |
| Cc1noc(C2CCC3(CCN(C(=O)c4ccn(C)n4)CC3)O2)n1 (stereo not given) | 89.59 |
| CC(C)C(=O)N1CCC(NC2CCSCC2)C1 (stereo not given) | -5.859 |
| COc1cccc(C2CCCN2C(=O)c2ccc(=O)n(C)c2)c1 (stereo not given) | 0.747 |
| CC(C)c1cc(N2CC[C@H](F)C2)n2nccc2n1 | -1.052 |
| O=C1CC(NCc2ccncc2)CN1CCc1cccc(Cl)c1 (stereo not given) | 73.7 |
| O=C(NC1CC1)[C@@H]1CCO[C@@H]2CCN(C3CCOCC3)C[C@H]21.O=C(O)C(F)(F)F | -6.605 |
| NS(=O)(=O)NCc1cc(-c2ccc(C(F)(F)F)cc2)n[nH]1 | 103.6 |
